Source: ChEMBL document CHEMBL1961873, “Compounds: GSK PKIS; Assays: Nanosyn kinase panel” (2012)

Legend:
[1] = biological target: Protein kinase C gamma type (Homo sapiens) (UniProt P05129); settings: at 1 µM;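 further: each value is an averaged percent inhibition of the enzyme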
[2] = biological target: T1, Protein kinase C iota type (Homo sapiens) (UniProt P41743); settings: at 0.1 µM
T1 sequence (whole entry): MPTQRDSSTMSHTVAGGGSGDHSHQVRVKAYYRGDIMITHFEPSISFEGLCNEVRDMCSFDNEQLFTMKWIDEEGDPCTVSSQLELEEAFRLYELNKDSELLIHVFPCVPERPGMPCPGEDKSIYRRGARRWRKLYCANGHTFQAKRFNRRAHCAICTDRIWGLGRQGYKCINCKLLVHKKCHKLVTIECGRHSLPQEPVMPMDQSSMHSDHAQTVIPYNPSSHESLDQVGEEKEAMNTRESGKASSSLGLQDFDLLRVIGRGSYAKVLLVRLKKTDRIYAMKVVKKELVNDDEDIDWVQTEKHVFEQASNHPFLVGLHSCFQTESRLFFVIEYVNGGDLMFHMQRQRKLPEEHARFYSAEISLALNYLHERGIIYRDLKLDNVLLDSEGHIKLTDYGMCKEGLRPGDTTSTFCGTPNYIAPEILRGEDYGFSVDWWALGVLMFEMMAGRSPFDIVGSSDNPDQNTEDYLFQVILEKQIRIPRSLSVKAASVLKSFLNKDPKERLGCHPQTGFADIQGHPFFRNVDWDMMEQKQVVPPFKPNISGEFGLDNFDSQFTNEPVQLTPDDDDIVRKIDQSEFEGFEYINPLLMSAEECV

[3] = biological target: T1, Protein kinase C iota type (Homo sapiens); settings: at 1 µM
[4] = biological target: Protein kinase C theta type (Homo sapiens) (UniProt Q04759); settings: at 0.1 µM
[5] = biological target: Protein kinase C theta type (Homo sapiens) (UniProt Q04759); settings: at 1 µM
[6] = biological target: Protein kinase C beta type (Homo sapiens) (UniProt P05771); settings: at 0.1 µM
[7] = biological target: Protein kinase C beta type (Homo sapiens) (UniProt P05771); settings: at 1 µM
[8] = biological target: T2, Serine/threonine-protein kinase D1 (Homo sapiens) (UniProt Q15139); settings: at 0.1 µM
T2 sequence (whole entry): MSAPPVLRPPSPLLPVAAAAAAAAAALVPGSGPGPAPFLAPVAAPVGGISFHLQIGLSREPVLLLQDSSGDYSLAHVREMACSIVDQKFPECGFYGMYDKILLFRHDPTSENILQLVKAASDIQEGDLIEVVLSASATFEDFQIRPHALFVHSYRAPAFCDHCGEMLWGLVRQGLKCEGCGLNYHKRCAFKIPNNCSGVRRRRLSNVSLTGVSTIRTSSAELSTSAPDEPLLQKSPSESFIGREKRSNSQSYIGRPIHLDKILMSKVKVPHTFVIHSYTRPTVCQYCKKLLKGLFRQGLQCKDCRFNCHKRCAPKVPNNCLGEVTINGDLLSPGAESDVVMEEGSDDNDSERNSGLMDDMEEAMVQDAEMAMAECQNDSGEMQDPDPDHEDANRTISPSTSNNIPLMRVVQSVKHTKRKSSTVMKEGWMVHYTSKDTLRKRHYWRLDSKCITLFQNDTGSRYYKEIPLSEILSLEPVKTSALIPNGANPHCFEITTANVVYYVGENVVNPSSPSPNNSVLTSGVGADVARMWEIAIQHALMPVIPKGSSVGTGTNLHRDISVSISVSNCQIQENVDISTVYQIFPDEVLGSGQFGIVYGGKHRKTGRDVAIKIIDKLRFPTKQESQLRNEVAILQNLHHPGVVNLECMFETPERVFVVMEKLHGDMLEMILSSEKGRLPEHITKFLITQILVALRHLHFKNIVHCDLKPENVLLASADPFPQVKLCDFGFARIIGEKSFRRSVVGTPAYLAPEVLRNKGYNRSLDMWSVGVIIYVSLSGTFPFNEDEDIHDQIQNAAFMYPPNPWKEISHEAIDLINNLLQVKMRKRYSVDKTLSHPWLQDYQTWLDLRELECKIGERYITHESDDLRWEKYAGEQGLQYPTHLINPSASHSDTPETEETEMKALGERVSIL

[9] = biological target: T2, Serine/threonine-protein kinase D1 (Homo sapiens); settings: at 1 µM
[10] = biological target: T3, Serine/threonine-protein kinase D2 (Homo sapiens) (UniProt Q9BZL6); settings: at 0.1 µM
T3 sequence (whole entry): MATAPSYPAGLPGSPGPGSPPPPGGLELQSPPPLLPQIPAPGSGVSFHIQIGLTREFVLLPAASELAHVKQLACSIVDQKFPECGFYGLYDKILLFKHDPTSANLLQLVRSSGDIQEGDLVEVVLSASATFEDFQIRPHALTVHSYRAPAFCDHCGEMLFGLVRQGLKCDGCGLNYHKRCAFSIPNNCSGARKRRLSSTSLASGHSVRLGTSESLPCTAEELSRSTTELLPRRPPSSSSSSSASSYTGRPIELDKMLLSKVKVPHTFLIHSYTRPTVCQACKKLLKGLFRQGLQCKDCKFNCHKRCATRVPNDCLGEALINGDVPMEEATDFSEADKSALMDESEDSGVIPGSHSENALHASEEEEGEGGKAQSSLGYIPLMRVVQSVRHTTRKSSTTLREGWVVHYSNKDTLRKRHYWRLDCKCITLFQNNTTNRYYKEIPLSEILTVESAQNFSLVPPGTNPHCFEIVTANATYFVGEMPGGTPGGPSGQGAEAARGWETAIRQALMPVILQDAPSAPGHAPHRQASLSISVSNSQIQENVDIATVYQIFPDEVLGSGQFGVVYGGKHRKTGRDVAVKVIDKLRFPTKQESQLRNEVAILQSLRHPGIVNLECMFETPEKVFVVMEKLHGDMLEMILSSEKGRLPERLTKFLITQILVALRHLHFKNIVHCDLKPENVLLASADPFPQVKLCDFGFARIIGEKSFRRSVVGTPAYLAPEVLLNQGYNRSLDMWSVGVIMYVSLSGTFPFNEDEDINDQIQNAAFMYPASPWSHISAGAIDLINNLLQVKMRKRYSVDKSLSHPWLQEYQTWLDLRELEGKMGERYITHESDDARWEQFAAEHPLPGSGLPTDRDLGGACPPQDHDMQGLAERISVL

[11] = biological target: T3, Serine/threonine-protein kinase D2 (Homo sapiens); settings: at 1 µM
[12] = biological target: T4, Serine/threonine-protein kinase D3 (Homo sapiens) (UniProt O94806); settings: at 0.1 µM
T4 sequence (whole entry): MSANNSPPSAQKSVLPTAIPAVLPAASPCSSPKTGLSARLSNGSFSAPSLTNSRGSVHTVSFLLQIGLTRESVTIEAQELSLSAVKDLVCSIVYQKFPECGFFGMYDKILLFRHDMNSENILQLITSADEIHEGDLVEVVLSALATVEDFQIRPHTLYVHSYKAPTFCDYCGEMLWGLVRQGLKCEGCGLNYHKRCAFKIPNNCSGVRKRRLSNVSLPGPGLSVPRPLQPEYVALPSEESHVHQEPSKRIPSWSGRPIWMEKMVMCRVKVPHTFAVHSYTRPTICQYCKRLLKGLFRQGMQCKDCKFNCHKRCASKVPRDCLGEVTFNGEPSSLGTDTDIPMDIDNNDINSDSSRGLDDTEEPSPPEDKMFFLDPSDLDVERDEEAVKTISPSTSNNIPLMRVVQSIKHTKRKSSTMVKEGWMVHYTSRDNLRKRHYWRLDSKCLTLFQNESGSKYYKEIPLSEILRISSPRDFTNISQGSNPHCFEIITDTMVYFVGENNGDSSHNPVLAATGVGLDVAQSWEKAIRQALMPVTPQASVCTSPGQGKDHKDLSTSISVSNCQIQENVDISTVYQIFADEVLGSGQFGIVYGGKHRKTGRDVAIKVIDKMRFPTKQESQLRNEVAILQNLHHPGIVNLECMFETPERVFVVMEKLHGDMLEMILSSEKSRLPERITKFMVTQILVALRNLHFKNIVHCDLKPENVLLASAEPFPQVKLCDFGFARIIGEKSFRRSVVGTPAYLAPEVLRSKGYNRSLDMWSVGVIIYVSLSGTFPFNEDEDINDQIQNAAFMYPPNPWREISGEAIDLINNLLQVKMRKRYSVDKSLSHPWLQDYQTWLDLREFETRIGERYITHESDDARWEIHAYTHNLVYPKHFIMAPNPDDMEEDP

[13] = biological target: T4, Serine/threonine-protein kinase D3 (Homo sapiens); settings: at 1 µM
[14] = biological target: T5, cGMP-dependent protein kinase 1 (Homo sapiens) (UniProt Q13976); settings: at 0.1 µM
T5 sequence (whole entry): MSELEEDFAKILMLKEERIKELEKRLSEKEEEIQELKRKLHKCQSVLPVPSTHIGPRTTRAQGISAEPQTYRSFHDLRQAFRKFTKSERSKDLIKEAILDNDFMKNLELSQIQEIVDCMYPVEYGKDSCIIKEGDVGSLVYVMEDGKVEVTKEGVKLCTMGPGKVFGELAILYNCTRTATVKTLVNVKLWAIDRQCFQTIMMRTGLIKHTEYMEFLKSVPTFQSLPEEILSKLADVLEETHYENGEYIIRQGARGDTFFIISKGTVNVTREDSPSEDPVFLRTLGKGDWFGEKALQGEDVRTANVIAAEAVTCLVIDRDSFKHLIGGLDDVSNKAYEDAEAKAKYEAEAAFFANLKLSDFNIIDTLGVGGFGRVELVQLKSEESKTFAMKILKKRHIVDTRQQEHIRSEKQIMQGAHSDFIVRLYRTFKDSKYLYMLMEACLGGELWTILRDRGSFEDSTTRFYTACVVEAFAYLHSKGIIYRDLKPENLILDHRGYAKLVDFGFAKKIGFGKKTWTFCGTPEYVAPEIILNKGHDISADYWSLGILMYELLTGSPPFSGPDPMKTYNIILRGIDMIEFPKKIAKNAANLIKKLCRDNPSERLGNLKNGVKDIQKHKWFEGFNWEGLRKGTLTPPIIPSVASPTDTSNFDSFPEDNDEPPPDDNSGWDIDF

[15] = biological target: T5, cGMP-dependent protein kinase 1 (Homo sapiens); settings: at 1 µM
[16] = biological target: T6, cGMP-dependent protein kinase 2 (Homo sapiens) (UniProt Q13237); settings: at 0.1 µM
T6 sequence (whole entry): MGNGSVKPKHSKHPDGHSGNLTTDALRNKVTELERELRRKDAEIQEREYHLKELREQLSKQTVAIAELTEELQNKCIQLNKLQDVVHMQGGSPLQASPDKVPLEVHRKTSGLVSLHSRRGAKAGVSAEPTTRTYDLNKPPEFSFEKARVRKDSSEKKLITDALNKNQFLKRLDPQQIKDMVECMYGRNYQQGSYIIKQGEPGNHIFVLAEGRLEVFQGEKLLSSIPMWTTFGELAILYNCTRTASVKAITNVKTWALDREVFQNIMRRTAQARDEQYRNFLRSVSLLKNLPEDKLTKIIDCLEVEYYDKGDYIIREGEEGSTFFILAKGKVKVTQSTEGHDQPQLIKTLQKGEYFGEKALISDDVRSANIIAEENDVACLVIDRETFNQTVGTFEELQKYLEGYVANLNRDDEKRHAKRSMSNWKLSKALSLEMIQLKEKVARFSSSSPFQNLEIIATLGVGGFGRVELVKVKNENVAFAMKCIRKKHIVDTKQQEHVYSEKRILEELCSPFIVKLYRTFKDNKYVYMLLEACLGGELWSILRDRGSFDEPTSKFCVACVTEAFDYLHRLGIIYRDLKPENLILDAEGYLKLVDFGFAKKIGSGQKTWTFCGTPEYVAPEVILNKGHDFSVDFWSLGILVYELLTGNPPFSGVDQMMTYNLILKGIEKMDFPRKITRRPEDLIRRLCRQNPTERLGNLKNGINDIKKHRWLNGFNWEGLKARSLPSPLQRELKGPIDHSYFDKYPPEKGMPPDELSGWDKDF

[17] = biological target: T6, cGMP-dependent protein kinase 2 (Homo sapiens); settings: at 1 µM
[18] = biological target: T7, cAMP-dependent protein kinase catalytic subunit PRKX (Homo sapiens) (UniProt P51817); settings: at 0.1 µM
T7 sequence (whole entry): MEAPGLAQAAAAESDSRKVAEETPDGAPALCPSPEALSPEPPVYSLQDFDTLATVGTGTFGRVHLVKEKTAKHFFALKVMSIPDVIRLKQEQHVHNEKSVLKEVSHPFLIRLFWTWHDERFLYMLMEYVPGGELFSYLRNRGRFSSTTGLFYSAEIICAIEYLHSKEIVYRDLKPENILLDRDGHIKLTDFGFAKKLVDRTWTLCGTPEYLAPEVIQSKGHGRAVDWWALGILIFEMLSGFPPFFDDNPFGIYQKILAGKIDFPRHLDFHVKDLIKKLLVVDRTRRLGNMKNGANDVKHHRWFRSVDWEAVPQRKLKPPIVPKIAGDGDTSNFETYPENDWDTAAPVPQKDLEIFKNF

[19] = biological target: T7, cAMP-dependent protein kinase catalytic subunit PRKX (Homo sapiens); settings: at 1 µM
[20] = biological target: Rho-associated protein kinase 1 (Homo sapiens) (UniProt Q13464); settings: at 0.1 µM;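 further: values are mean percent inhibition of ROCK1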
Rho-associated protein kinase 1 (Homo sapiens), sequence (Q13464 2-1354 limits assumed): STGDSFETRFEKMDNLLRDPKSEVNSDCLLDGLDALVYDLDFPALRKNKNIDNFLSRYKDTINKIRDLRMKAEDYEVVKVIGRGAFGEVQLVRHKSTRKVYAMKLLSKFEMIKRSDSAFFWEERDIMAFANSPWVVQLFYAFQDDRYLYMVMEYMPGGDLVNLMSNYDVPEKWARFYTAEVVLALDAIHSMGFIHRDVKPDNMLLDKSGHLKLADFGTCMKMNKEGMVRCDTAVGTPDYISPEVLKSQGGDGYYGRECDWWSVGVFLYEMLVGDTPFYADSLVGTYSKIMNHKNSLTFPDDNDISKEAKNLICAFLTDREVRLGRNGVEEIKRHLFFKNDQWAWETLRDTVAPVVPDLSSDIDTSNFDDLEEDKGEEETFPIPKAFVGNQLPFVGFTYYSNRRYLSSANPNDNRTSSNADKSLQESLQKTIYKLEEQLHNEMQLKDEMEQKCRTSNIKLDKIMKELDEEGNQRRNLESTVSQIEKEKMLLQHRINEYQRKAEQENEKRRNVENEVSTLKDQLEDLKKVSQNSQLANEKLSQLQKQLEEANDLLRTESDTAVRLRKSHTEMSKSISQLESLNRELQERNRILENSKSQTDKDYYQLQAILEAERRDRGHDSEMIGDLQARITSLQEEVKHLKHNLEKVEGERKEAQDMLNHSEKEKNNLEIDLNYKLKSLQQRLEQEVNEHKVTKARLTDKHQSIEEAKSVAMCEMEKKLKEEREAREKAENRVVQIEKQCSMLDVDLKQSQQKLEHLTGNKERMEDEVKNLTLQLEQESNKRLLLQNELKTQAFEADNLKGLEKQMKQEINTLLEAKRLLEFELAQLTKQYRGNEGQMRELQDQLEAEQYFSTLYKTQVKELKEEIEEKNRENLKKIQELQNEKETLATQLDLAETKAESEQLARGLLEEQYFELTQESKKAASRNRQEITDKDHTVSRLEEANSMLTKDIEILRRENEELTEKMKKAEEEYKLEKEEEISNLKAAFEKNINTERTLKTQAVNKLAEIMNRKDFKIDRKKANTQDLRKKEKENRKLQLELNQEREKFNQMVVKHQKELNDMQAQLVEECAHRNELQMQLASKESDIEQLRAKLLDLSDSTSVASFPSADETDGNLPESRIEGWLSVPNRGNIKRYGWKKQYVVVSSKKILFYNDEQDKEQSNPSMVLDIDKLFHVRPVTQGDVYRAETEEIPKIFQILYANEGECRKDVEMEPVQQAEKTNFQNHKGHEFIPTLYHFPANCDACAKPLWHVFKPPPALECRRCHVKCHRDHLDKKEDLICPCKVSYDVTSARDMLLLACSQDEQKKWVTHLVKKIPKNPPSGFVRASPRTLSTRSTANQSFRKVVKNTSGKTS

Protein kinase C theta type (Homo sapiens), sequence (Q04759 whole entry, looked up): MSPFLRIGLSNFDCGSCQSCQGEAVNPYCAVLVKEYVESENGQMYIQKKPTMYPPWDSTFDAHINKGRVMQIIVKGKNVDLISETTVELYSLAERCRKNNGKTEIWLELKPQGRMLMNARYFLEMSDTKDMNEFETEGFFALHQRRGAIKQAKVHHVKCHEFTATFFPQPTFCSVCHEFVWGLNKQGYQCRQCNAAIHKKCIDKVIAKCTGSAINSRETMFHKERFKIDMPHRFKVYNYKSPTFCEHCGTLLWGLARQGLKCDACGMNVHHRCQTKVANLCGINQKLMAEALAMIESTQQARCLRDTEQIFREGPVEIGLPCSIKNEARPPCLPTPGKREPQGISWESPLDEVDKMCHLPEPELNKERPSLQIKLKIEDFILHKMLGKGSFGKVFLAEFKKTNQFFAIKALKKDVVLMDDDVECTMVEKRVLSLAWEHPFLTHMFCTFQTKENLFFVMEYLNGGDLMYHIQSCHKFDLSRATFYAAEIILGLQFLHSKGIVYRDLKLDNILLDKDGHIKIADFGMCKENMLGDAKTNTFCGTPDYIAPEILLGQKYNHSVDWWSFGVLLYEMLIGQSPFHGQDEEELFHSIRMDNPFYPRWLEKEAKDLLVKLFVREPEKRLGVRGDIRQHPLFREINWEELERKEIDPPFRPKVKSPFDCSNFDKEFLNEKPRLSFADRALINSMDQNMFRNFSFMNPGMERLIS
Protein kinase C beta type (Homo sapiens), sequence (P05771 2-671 limits assumed): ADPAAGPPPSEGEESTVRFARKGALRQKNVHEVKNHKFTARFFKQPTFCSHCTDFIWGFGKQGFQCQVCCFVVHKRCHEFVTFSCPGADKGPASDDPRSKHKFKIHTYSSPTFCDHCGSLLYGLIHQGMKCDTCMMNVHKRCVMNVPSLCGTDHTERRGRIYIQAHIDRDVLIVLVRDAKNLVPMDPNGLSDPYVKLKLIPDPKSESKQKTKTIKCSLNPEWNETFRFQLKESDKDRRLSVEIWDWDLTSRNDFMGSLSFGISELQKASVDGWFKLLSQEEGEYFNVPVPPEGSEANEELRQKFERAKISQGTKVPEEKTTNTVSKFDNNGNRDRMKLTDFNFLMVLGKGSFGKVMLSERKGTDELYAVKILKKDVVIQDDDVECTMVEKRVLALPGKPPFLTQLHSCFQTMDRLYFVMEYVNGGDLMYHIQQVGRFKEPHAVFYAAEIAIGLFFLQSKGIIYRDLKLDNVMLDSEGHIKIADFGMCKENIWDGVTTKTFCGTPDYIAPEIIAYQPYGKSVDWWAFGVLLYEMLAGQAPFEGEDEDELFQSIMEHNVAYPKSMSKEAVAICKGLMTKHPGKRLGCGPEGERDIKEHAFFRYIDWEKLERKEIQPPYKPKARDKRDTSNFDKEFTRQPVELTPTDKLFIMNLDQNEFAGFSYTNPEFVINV

| SMILES | inhibition [1] | inhibition [2] | inhibition [3] | inhibition [4] | inhibition [5] | inhibition [6] | inhibition [7] | inhibition [8] | inhibition [9] | inhibition [10] | inhibition [11] | inhibition [12] | inhibition [13] | inhibition [14] | inhibition [15] | inhibition [16] | inhibition [17] | inhibition [18] | inhibition [19] | inhibition [20] |
| --- | --- | --- | --- | --- | --- | --- | --- | --- | --- | --- | --- | --- | --- | --- | --- | --- | --- | --- | --- | --- |
| NS(=O)(=O)c1ccc(N/N=C2\C(=O)Nc3ccc(Cl)cc32)cc1 | 4.85% | 1.02% | 0.75% | 2.29% | 4.86% | 0.92% | 1.29% | 2.46% | 7.47% | 3.87% | 5.28% | 3.58% | 5.68% | 2.65% | 6.01% | 3.85% | 5.8% | 4.2% | 7.86% | 0.31% |
| Cc1nc(-c2ccccc2)n2nc(NCCCN3CCOCC3)ncc12 | 4.35% | -0.08% | -1.15% | 1.47% | -0.08% | 1.18% | 2.05% | 2.52% | 3.13% | 2.7% | 2.01% | 1.88% | 2.23% | 1.36% | 3.22% | 1.49% | 3.07% | 2.28% | 1.01% | 0.46% |
| Cc1ccc(Nc2ccnc(Nc3cccc(C(N)=O)c3)n2)cc1O | 16.4% | 1.56% | -0.31% | 0.93% | 2.94% | 1.81% | 8.28% | -0.94% | 12.1% | -0.15% | 10.1% | -0.05% | 9.43% | 1.11% | 3.77% | 2.93% | 7.68% | 1.82% | 2.66% | 0.56% |
